These results are taken from PubChem BioAssay.

Calls of active or inactive are those of the source.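 Rule for the calls, unless noted: active = visually confirmed hit in the image check and inhibition above 20%; inconclusive = visually confirmed hit but inhibition not above 20%; inactive = no visual hit in the image check.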

Usually inhibition stands for the change of the read-out against control, counted positive when it falls.

Tested on in one assay: not listed separately
Description: endothelial E-selectin expression blockers – imaging, HUVEC, immunofluorescence, MLSMR starter and 10KST1 sets, primary screen (AID 487).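 For inhibition: signal is fraction of cell area covered by stained E-selectin grains.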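 For nuclei count: 100% = median nuclei count of all wells on the same plate.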 The following applies: HUVEC TNFalpha-induced E-selectin immunofluorescence imaging, at 2 µM; inhibition: stronger effect = higher value; nuclei count: measured here: cell number, toxicity.
`COc1cc(C(=O)Nc2ccc3c(c2)C(=O)N(CCC(=O)O)C3=O)cc(OC)c1OC`: the inhibition was -37.8% (inactive) and the nuclei count amounted to 87.3%.

Consider `Cc1cc(NC(=O)c2ccc3nc(-c4ccccc4)c(-c4ccccc4)nc3c2)no1`, for which the inhibition was -66.9% (inactive) and the nuclei count was found to be 106%.

In the case of `Cc1ccc2c(c1C)NC(C)CC2C` (stereo not given), the inhibition was 35.5% (inactive) and the nuclei count stood at 100%.

As to `Cn1c(CCCNC(=O)c2ccccc2)nc2ccccc21`, the nuclei count is 131% and the inhibition was -49.3% (inactive).

Turning to `CCOc1ccc(N2CC(C(=O)Nc3ccc(F)cc3F)CC2=O)cc1` (stereo not given), the inhibition is -3.5% (inactive) and the nuclei count turned out to be 99.9%.

Turning to `CC(=O)Nc1nc(C)c(-c2csc(Nc3ccc(O)cc3)n2)s1`, the nuclei count turned out to be 164% and the inhibition is -154% (inactive).

Consider `O=C(NCc1ccco1)C1CCN(C(=O)c2cc3sccc3n2Cc2ccc(F)cc2)CC1`, for which the nuclei count was determined as 101% and the inhibition was -27.8% (inactive).

In the case of `O=C(COC(=O)C1(c2ccccc2F)CCCC1)NC1CCS(=O)(=O)C1` (stereo not given), the nuclei count turned out to be 106% and the inhibition is -14.4% (inactive).

On to `N#CC1=C(N)Oc2n[nH]c(-c3cccs3)c2C1c1cccs1` (stereo not given), for which the nuclei count turned out to be 113% and the inhibition is -80.1% (inactive).

Regarding `NC(=O)C1(N2CCCCC2)CCN(Cc2ccccc2Cl)CC1`, the nuclei count worked out at 103% and the inhibition is 3.4% (inactive).

`CCCCc1ccc(NC(=O)c2c(C)noc2C)cc1`: the nuclei count came to 95.2% and the inhibition was 47.3% (inactive).

Consider `CC(=O)Oc1cccc(/C=c2\sc3nc(-c4ccco4)nn3c2=O)c1`, for which the nuclei count worked out at 80.7% and the inhibition was -69.5% (inactive).

For `CCN(CC)S(=O)(=O)c1ccc2oc(C(=O)O)c(C)c2c1`, the nuclei count turned out to be 104% and the inhibition is -89.3% (inactive).

Turning to `Cc1noc(C)c1COc1cccc(C(=O)Oc2ccc3c(c2)OCO3)c1`, the nuclei count worked out at 100% and the inhibition is 1.2% (inactive).

Turning to `CCOC(=O)COc1ccc(S(=O)(=O)Nc2ccc3c(c2)OCO3)cc1`, the nuclei count was found to be 115% and the inhibition was -137% (inactive).

As for `COc1ccc(N(CC(=O)N2CCN(Cc3ccc4c(c3)OCO4)CC2)S(C)(=O)=O)cc1OC`, the nuclei count was determined as 112% and the inhibition is -52.6% (inactive).

Take `CNC(=O)CN(C#N)c1nc(N(C)C)nc(N(C)C)n1`: the nuclei count amounted to 114% and the inhibition is -47.6% (inactive).

Consider `COc1cccc(-n2c(C)nc3c(cnn3-c3ccc(C)cc3)c2=O)c1`, for which the inhibition is -67.2% (inactive) and the nuclei count came out at 118%.

`Cc1ccccc1-c1nc(CN2CCC(C(=O)NCCCN3CCOCC3)CC2)c(C)o1`: the nuclei count amounted to 102% and the inhibition is -67.2% (inactive).

For `Cc1nc2cc(NC(=O)N3CC4(C)CC3CC(C)(C)C4)ccc2n1C` (stereo not given), the nuclei count was 105% and the inhibition is 11.9% (inactive).

Regarding `CS(=O)(=O)N(CC(=O)N1CCN(c2cccc(Cl)c2)CC1)C1CCCCC1`, the nuclei count is 78.2% and the inhibition was 8.8% (inactive).

Consider `CC(C)(C)n1ncc2c(=O)n(CC(=O)NCCc3ccccc3)cnc21`, for which the inhibition was 27.5% (inactive) and the nuclei count turned out to be 92.8%.

`CCCCc1cc(=O)oc2cc(C)cc(OC(C)C(=O)O)c12` (stereo not given): the nuclei count was determined as 134% and the inhibition was -39.6% (inactive).

`CC(C)(C)c1ccccc1NC(=O)c1cccnc1`: the nuclei count stood at 89.7% and the inhibition is -81.8% (inactive).

Take `Cc1cc(-c2ccccc2)c2nncn2n1`: the inhibition is 1.4% (inactive) and the nuclei count is 107%.

Turning to `Cc1ccc(-c2nnn(CC(=O)N(CC(=O)NCC3CCCO3)c3ccccc3)n2)o1` (stereo not given), the inhibition is -161% (inactive) and the nuclei count came out at 106%.

As for `C=CCSc1nnc(-c2ccccc2NC(C)=O)c(=O)[nH]1`, the nuclei count turned out to be 107% and the inhibition was -60.3% (inactive).

Consider `Cn1c(=O)c2c(nc(SCC(=O)NCc3ccc4c(c3)OCO4)n2Cc2ccccc2)n(C)c1=O`, for which the nuclei count worked out at 115% and the inhibition is -33% (inactive).

For the molecule `COc1cc(C(=O)N2CCC(c3nc(-c4cccnc4)no3)CC2)cc(OC)c1OC`, the inhibition was -33.4% (inactive) and the nuclei count was found to be 102%.

As to `CC1CCc2nc(NC(=O)CN3CCN(Cc4ccc5c(c4)OCO5)CC3)sc2C1` (stereo not given), the inhibition was -24.4% (inactive) and the nuclei count turned out to be 97.3%.

On to `O=C(CCCn1c(=O)c2sccc2n(Cc2ccc(F)cc2)c1=O)NCc1ccco1`, for which the inhibition is -40.1% (inactive) and the nuclei count was found to be 106%.

Take `Cc1ccc2cc(CN(CC(C)C)C(=O)C3CCCO3)c(=O)[nH]c2c1` (stereo not given): the nuclei count is 147% and the inhibition is -62.4% (inactive).

Turning to `CCOc1ccc(C(=O)N(CN2CCCC2=O)c2ccc(C)cc2)cc1`, the nuclei count came to 84% and the inhibition is 14.5% (inactive).

As for `CCCCCc1c(O)c2ccccc2[nH]c1=O`, the inhibition was -4.6% (inactive) and the nuclei count is 87%.

On to `CC1CCN(S(=O)(=O)c2ccc(NC(=O)CSc3nnnn3C)cc2)CC1`, for which the inhibition was -1.6% (inactive) and the nuclei count worked out at 91.8%.

Consider `O=C(c1nc2n(n1)C(c1ccc(Cl)cc1)C=C(c1ccccc1)N2)N1CCOCC1` (stereo not given), for which the nuclei count turned out to be 110% and the inhibition is 14.2% (inactive).

With `Cc1nc2cccc(C(=O)NC3CCCCC3)c2o1`, the nuclei count was found to be 102% and the inhibition was -67.3% (inactive).

As for `COc1ccccc1-c1nnc2sc(-c3ccc(N(C)C)cc3)nn12`, the inhibition is -217% (inactive) and the nuclei count was 107%.

Regarding `O=C(Nc1cccc(C(F)(F)F)c1)c1cccnc1N1CCCC1`, the inhibition was -32.4% (inactive) and the nuclei count came out at 118%.

In the case of `CCNC(=O)C1CC(=O)N(Cc2ccc3c(c2)OCO3)C(=Nc2ccc(OCC)cc2)S1` (stereo not given), the inhibition was -3.2% (inactive) and the nuclei count is 119%.

The target of the next assay is Voltage-gated potassium channel subunit beta-2 (Rattus norvegicus) (UniProt P62483). As to the kind of experiment: inhibitors of rat Kvbeta2 reductase activity – biochemical, NADPH fluorescence, primary screen (AID 622;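 active = fluorescence slope higher than the sample average by over 3 SD, cut at about -0.22 in these data, passing the limit was not always enough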;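 note: slope of raw intensity against log time taken from 70 to 1610 s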). The following applies: recombinant KvBeta, 4-cyanobenzaldehyde reduction, at 10 µM, stronger effect = higher value.
Chain of Voltage-gated potassium channel subunit beta-2 (Rattus norvegicus) (P62483 whole entry, looked up): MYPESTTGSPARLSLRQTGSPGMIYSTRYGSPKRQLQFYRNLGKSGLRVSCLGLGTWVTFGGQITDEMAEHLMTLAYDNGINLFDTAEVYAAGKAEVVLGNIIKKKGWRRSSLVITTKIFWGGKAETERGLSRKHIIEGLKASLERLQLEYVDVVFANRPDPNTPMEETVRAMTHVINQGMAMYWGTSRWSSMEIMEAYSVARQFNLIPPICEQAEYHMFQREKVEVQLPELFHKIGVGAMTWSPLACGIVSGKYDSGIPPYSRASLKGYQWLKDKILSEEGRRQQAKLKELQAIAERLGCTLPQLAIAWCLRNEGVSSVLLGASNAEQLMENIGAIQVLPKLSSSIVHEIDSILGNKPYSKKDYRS
Take `COc1cc(C(=O)Nc2ccc3c(c2)C(=O)N(CCC(=O)O)C3=O)cc(OC)c1OC`: the fluorescence slope is -0.488 (inactive).

Regarding `Cc1cc(NC(=O)c2ccc3nc(-c4ccccc4)c(-c4ccccc4)nc3c2)no1`, the fluorescence slope was -0.463 (inactive).

For `Cc1ccc2c(c1C)NC(C)CC2C` (stereo not given), the fluorescence slope is -0.604 (inactive).

As to `Cn1c(CCCNC(=O)c2ccccc2)nc2ccccc21`, the fluorescence slope is -0.275 (inactive).

Turning to `CCOc1ccc(N2CC(C(=O)Nc3ccc(F)cc3F)CC2=O)cc1` (stereo not given), the fluorescence slope was -0.587 (inactive).

With `CC(=O)Nc1nc(C)c(-c2csc(Nc3ccc(O)cc3)n2)s1`, the fluorescence slope was -0.556 (inactive).

Regarding `O=C(NCc1ccco1)C1CCN(C(=O)c2cc3sccc3n2Cc2ccc(F)cc2)CC1`, the fluorescence slope is -0.381 (inactive).

As for `O=C(COC(=O)C1(c2ccccc2F)CCCC1)NC1CCS(=O)(=O)C1` (stereo not given), the fluorescence slope was -0.578 (inactive).

Regarding `N#CC1=C(N)Oc2n[nH]c(-c3cccs3)c2C1c1cccs1` (stereo not given), the fluorescence slope is -0.396 (inactive).

On to `NC(=O)C1(N2CCCCC2)CCN(Cc2ccccc2Cl)CC1`, for which the fluorescence slope is -0.233 (inactive).

Turning to `CCCCc1ccc(NC(=O)c2c(C)noc2C)cc1`, the fluorescence slope was -0.563 (inactive).

For `CC(=O)Oc1cccc(/C=c2\sc3nc(-c4ccco4)nn3c2=O)c1`, the fluorescence slope is -0.549 (inactive).

As for `CCN(CC)S(=O)(=O)c1ccc2oc(C(=O)O)c(C)c2c1`, the fluorescence slope is -0.473 (inactive).

`Cc1noc(C)c1COc1cccc(C(=O)Oc2ccc3c(c2)OCO3)c1`: the fluorescence slope is -0.567 (inactive).

As for `CCOC(=O)COc1ccc(S(=O)(=O)Nc2ccc3c(c2)OCO3)cc1`, the fluorescence slope was -0.588 (inactive).

Regarding `COc1ccc(N(CC(=O)N2CCN(Cc3ccc4c(c3)OCO4)CC2)S(C)(=O)=O)cc1OC`, the fluorescence slope was -0.538 (inactive).

`CNC(=O)CN(C#N)c1nc(N(C)C)nc(N(C)C)n1`: the fluorescence slope is -0.553 (inactive).

As to `COc1cccc(-n2c(C)nc3c(cnn3-c3ccc(C)cc3)c2=O)c1`, the fluorescence slope was -0.577 (inactive).

With `Cc1ccccc1-c1nc(CN2CCC(C(=O)NCCCN3CCOCC3)CC2)c(C)o1`, the fluorescence slope is -0.496 (inactive).

`Cc1nc2cc(NC(=O)N3CC4(C)CC3CC(C)(C)C4)ccc2n1C` (stereo not given): the fluorescence slope was -0.484 (inactive).

For the molecule `CS(=O)(=O)N(CC(=O)N1CCN(c2cccc(Cl)c2)CC1)C1CCCCC1`, the fluorescence slope is -0.576 (inactive).

Regarding `CC(C)(C)n1ncc2c(=O)n(CC(=O)NCCc3ccccc3)cnc21`, the fluorescence slope was -0.595 (inactive).

As to `CCCCc1cc(=O)oc2cc(C)cc(OC(C)C(=O)O)c12` (stereo not given), the fluorescence slope is -0.0718 (inactive).

In the case of `CC(C)(C)c1ccccc1NC(=O)c1cccnc1`, the fluorescence slope was -0.533 (inactive).

`Cc1cc(-c2ccccc2)c2nncn2n1`: the fluorescence slope was -0.492 (inactive).

Take `Cc1ccc(-c2nnn(CC(=O)N(CC(=O)NCC3CCCO3)c3ccccc3)n2)o1` (stereo not given): the fluorescence slope was -0.584 (inactive).

In the case of `C=CCSc1nnc(-c2ccccc2NC(C)=O)c(=O)[nH]1`, the fluorescence slope is -0.468 (inactive).

For `Cn1c(=O)c2c(nc(SCC(=O)NCc3ccc4c(c3)OCO4)n2Cc2ccccc2)n(C)c1=O`, the fluorescence slope is -0.473 (inactive).

On to `COc1cc(C(=O)N2CCC(c3nc(-c4cccnc4)no3)CC2)cc(OC)c1OC`, for which the fluorescence slope is -0.28 (inactive).

As for `CC1CCc2nc(NC(=O)CN3CCN(Cc4ccc5c(c4)OCO5)CC3)sc2C1` (stereo not given), the fluorescence slope was -0.544 (inactive).

Take `O=C(CCCn1c(=O)c2sccc2n(Cc2ccc(F)cc2)c1=O)NCc1ccco1`: the fluorescence slope was -0.583 (inactive).

Take `Cc1ccc2cc(CN(CC(C)C)C(=O)C3CCCO3)c(=O)[nH]c2c1` (stereo not given): the fluorescence slope is -0.565 (inactive).

Turning to `CCOc1ccc(C(=O)N(CN2CCCC2=O)c2ccc(C)cc2)cc1`, the fluorescence slope is -0.53 (inactive).

On to `CCCCCc1c(O)c2ccccc2[nH]c1=O`, for which the fluorescence slope is -0.565 (inactive).

Consider `CC1CCN(S(=O)(=O)c2ccc(NC(=O)CSc3nnnn3C)cc2)CC1`, for which the fluorescence slope is -0.411 (inactive).

With `O=C(c1nc2n(n1)C(c1ccc(Cl)cc1)C=C(c1ccccc1)N2)N1CCOCC1` (stereo not given), the fluorescence slope is -0.0865 (active).

For the molecule `Cc1nc2cccc(C(=O)NC3CCCCC3)c2o1`, the fluorescence slope is -0.416 (inactive).

`COc1ccccc1-c1nnc2sc(-c3ccc(N(C)C)cc3)nn12`: the fluorescence slope was -0.517 (inactive).

Take `O=C(Nc1cccc(C(F)(F)F)c1)c1cccnc1N1CCCC1`: the fluorescence slope is -0.531 (inactive).

For `CCNC(=O)C1CC(=O)N(Cc2ccc3c(c2)OCO3)C(=Nc2ccc(OCC)cc2)S1` (stereo not given), the fluorescence slope is -0.588 (inactive).
